About 79,000 compounds went through this panel and 15% of them were active in at least one assay; those are over-represented in the sample as a whole. Active and inactive are the calls of the source. Rule as the data show it: active = growth inhibition above about 70%; inactive = the rest.
Experiments:
[1] = NCI Yeast Anticancer Drug Screen. Data for the rad52 strain (AID 147);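 also: 0% = growth of vehicle-treated control cultures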; settings: S. cerevisiae rad52 mutant growth inhibition, hits give high values
In short: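 Inhibition of yeast growth, referenced to vehicle controls, was the measured output for a strain with defective DNA damage repair.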

[2] = NCI Yeast Anticancer Drug Screen. Data for the wt1 strain (AID 149);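 also: 0% = growth of vehicle-treated wt1 cultures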; settings: S. cerevisiae wt1 strain (SPY 50644) growth inhibition, hits give high values
In short: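 The wt1 strain was treated with compounds, and growth was compared with vehicle-treated cultures to give inhibition.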

[3] = NCI Yeast Anticancer Drug Screen. Data for the rad50EPP+ strain (AID 151);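 also: 0% = growth of vehicle-treated control cultures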; settings: S. cerevisiae rad50 mutant strain, hits give high values
In short: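 Genetically defined yeast (rad50EPP+, DNA damage repair alteration) is grown with compound, and inhibition of growth is expressed relative to vehicle-treated controls.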

[4] = NCI Yeast Anticancer Drug Screen. Data for the rad50 strain (AID 155);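 also: 0% = growth of vehicle-only cultures of the same strain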; settings: S. cerevisiae rad50 strain growth inhibition, hits give high values
In short: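 Cells are treated with compound, grown, and their growth is then scored against vehicle-only cultures of the same repair-deficient yeast strain.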

[5] = NCI Yeast Anticancer Drug Screen. Data for the mec2-1 strain (AID 157); settings: S. cerevisiae mec2-1 strain, hits give high values
In short: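 Each compound was tested on mec2-1 yeast, a strain altered in DNA damage repair or cell cycle control. Growth inhibition is reported relative to vehicle.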

[6] = NCI Yeast Anticancer Drug Screen. Data for the sgs1 mgt1 strain (AID 161);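 also: 0% = growth of cultures given vehicle only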; settings: S. cerevisiae sgs1 mgt1 strain, hits give high values
In short: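 Mutant yeast exposed to compound; growth scored against vehicle-only wells.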

[7] = NCI Yeast Anticancer Drug Screen. Data for the CLN2oe strain (AID 163);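 also: 0% = growth of vehicle-only control cultures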; settings: S. cerevisiae CLN2oe strain, hits give high values
In short: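 First, the altered yeast strain was treated with each compound; second, its growth was measured; finally, inhibition was derived by comparison with vehicle controls.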

[8] = NCI Yeast Anticancer Drug Screen. Data for the cln2 rad14 strain (AID 165);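 also: 0% = growth equal to vehicle treated cultures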; settings: S. cerevisiae cln2 rad14 strain, hits give high values
In short: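 Test compounds were added to cln2 rad14 yeast cultures; inhibition of growth was then determined by comparison with vehicle treatment.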

[9] = NCI Yeast Anticancer Drug Screen. Data for the bub3 strain (AID 167); settings: S. cerevisiae bub3 mutant strain, hits give high values
In short: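 Part of a panel of yeast mutants defective in DNA damage repair or cell cycle regulation. Each strain is grown with compound, and inhibition is calculated relative to solvent-treated cultures.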

[10] = NCI Yeast Anticancer Drug Screen. Data for the wt2 strain (AID 169);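 also: 0% = growth of vehicle-treated yeast cultures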; settings: S. cerevisiae wt2 strain growth inhibition, hits give high values
In short: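 The panel's yeast strains carry defined changes in DNA repair or cell cycle genes. Each strain is grown with compound, and growth loss is scored relative to vehicle.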

[11] = NCI Yeast Anticancer Drug Screen. Data for the mlh1 strain (AID 171);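 also: 0% = growth of vehicle-treated control cultures of the same strain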; settings: S. cerevisiae mlh1 strain growth inhibition, hits give high values
In short: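 Inhibition values reflect reduced yeast growth in the presence of compound, referenced to vehicle controls, using a strain chosen for its alteration in DNA repair or cell cycle control.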

[12] = NCI Yeast Anticancer Drug Screen. Data for the sgs1 strain (AID 173);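 also: 0% = growth of vehicle-only control cultures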; settings: S. cerevisiae sgs1 mutant, hits give high values
In short: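 Vehicle-treated cultures served as reference for growth inhibition of a yeast strain altered in DNA damage repair or cell cycle control after compound exposure.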

[13] = NCI Yeast Anticancer Drug Screen. Data for the mlh1 rad18 strain (AID 175); settings: S. cerevisiae mlh1 rad18 strain growth inhibition, hits give high values
In short: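 Inhibition values reflect reduced growth of mutant yeast versus vehicle-treated controls following compound exposure; the mutations affect DNA damage repair.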

[14] = NCI Yeast Anticancer Drug Screen. Data for the rad18 strain (AID 177); settings: S. cerevisiae rad18 mutant growth inhibition, hits give high values
In short: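 Steps: expose repair-mutant yeast to compound; measure growth; express as inhibition relative to vehicle control.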

[15] = NCI Yeast Anticancer Drug Screen. Data for the rad14 strain (AID 159);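 also: 0% = growth of vehicle-treated control cultures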; settings: S. cerevisiae rad14 strain growth inhibition, hits give high values
In short: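 Readout: yeast growth inhibition, referenced to vehicle-only cultures. Strain bears a defined alteration in DNA damage repair.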

[16] = at 5.0 µM (retest, dose inferred, filed as 0.5)
[17] = at 50.0 µM (retest, dose inferred, filed as 5.0)

Measured: growth inhibition

COCCCN(Cc1cc(OC)c(OC)c(OC)c1)C(=S)Nc1cccc(Cl)c1
inactive: [1]; at 1.2 µM 20% | [1]; at 3.7 µM 12% | [1]; at 11.0 µM 7% | [1]; at 33.0 µM 23% | [1]; at 100.0 µM 46% | [2]; at 1.2 µM 15% | [2]; at 3.7 µM 12% | [2]; at 11.0 µM 9% | [2]; at 33.0 µM 15% | [2]; at 100.0 µM 24% | [3]; at 1.2 µM -12% | [3]; at 3.7 µM -21% | [3]; at 11.0 µM -28% | [3]; at 33.0 µM -6% | [3]; at 100.0 µM -9% | [4]; at 1.2 µM -24% | [4]; at 3.7 µM -13% | [4]; [16] 43% | [4]; at 11.0 µM -14% | [4]; at 33.0 µM -8% | [4]; [17] 69% | [4]; at 50.0 µM 22.7% | [4]; at 100.0 µM 40% | [5]; at 1.2 µM -12% | [5]; at 3.7 µM 4% | [5]; [16] 51% | [5]; at 11.0 µM -19% | [5]; at 33.0 µM -18% | [5]; [17] 56% | [5]; at 50.0 µM -9.3% | [5]; at 100.0 µM 20% | [6]; [16] -32% | [6]; [17] 4% | [6]; at 50.0 µM 24.4% | [7]; at 1.2 µM 0% | [7]; at 3.7 µM -9% | [7]; at 11.0 µM -30% | [7]; at 33.0 µM -26% | [7]; at 100.0 µM 1% | [8]; [16] 41% | [8]; [17] 46% | [8]; at 50.0 µM 17.4% | [9]; at 1.2 µM -3% | [9]; at 3.7 µM 0% | [9]; [16] 5% | [9]; at 11.0 µM -2% | [9]; at 33.0 µM 30% | [10]; at 1.2 µM 5% | [10]; at 3.7 µM -3% | [10]; at 11.0 µM -9% | [10]; at 33.0 µM 14% | [10]; at 100.0 µM 43% | [11]; at 1.2 µM 0% | [11]; at 3.7 µM -19% | [11]; at 11.0 µM -38% | [11]; at 33.0 µM -30% | [11]; at 100.0 µM 31% | [12]; at 1.2 µM -20% | [12]; at 3.7 µM -22% | [12]; at 11.0 µM -21% | [12]; at 33.0 µM -16% | [12]; at 100.0 µM 36% | [13]; [16] 46% | [13]; [17] 67% | [13]; at 50.0 µM 19.2% | [14]; at 1.2 µM -17% | [14]; at 3.7 µM -25% | [14]; at 11.0 µM -17% | [14]; at 33.0 µM -15% | [14]; at 100.0 µM 27%
active: [9]; [17] 79% | [9]; at 50.0 µM 72.2% | [9]; at 100.0 µM 72%

C=Cc1cnc([N+](=O)[O-])n1C
active: [1]; at 33.0 µM 85% | [1]; at 100.0 µM 95% | [2]; at 100.0 µM 85% | [3]; at 33.0 µM 82% | [3]; at 100.0 µM 91% | [5]; at 33.0 µM 87% | [5]; [17] 94% | [5]; at 50.0 µM 85.7% | [5]; at 100.0 µM 95% | [15]; at 11.0 µM 76% | [15]; at 33.0 µM 96% | [15]; at 100.0 µM 98% | [6]; [17] 95%
inactive: [1]; at 1.2 µM 2% | [1]; at 3.7 µM 35% | [1]; at 11.0 µM 65% | [2]; at 1.2 µM 13% | [2]; at 3.7 µM 21% | [2]; at 11.0 µM 19% | [2]; at 33.0 µM 39% | [3]; at 1.2 µM -1% | [3]; at 3.7 µM 15% | [3]; at 11.0 µM 41% | [5]; at 1.2 µM 11% | [5]; at 3.7 µM 3% | [5]; [16] 0% | [5]; at 11.0 µM 26% | [15]; at 1.2 µM -1% | [15]; at 3.7 µM 25% | [6]; [16] 61%

— PubChem BioAssay (NCI)
